In PubChem BioAssay (EPA / NIEHS):
Active and inactive are the calls of the source. The calls were made as follows, unless noted: active = hit-call score of the fitted dose curve at least 0.9, where 1 is the maximum; inactive = score below 0.9.

Tests used:
[1] = CCTE_Shafer_MEA_dev_interburst_interval_mean: CCTE's Neural Network Formation Assay for Mean Interburst Interval, Shafer Lab (AID 2284046);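 also: well-mean interburst interval of bursting electrodes as AUC over four recording days; curve fitted for decrease in interburst interval relative to DMSO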
Method in brief: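 Developing rat cortical networks on 48-well MEAs receive compound from the day of plating. Burst intervals from each active electrode are averaged per well, and AUC over the recording days is fitted in the negative direction against DMSO.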

[2] = CCTE_Shafer_MEA_dev_inter_network_spike_interval_mean: CCTE's Neural Network Formation Assay for Mean Inter-network Spike Interval, Shafer Lab (AID 2284047)
Method in brief: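 Rat cortical cultures, 1.5 x 10^5 cells/well on 48-well MEA plates; continuous exposure days 0–12, medium and compound refreshed DIV 5, 9. Mean time between consecutive network-spike peaks; AUC across DIV 5/7/9/12; DMSO baseline, negative fitting direction.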

[3] = CCTE_Shafer_MEA_dev_network_spike_number: CCTE's Neural Network Formation Assay for Number of Network Spikes, Shafer Lab (AID 2284048);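 also: synchronized bursts across electrodes counted on days 5 7 9 12 and integrated as AUC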;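 as to AC50: fit as a loss of signal meaning fewer network spikes than DMSO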
Method in brief: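 Rat cortical primary cultures on 48-well MEA (16 electrodes/well); continuous exposure DIV 0–12, full medium and treatment exchange DIV 5, 9. Readout: network spike count, AxIS adaptive detection, recordings DIV 5/7/9/12 collapsed to AUC; loss-of-signal fit, DMSO baseline.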

[4] = CCTE_Shafer_MEA_dev_network_spike_peak: CCTE's Neural Network Formation Assay for Mean Number of Electrodes in Network Spike, Shafer Lab (AID 2284049);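 as to AC50: fitted for loss of signal meaning fewer electrodes in network spikes than DMSO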
Method in brief: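 Network-spike peak electrode count from recordings on days 5, 7, 9 and 12 was combined as trapezoidal area under the curve. Rat cortical cultures were treated continuously from plating, with compound renewed at each feed (DIV 5, 9); fits versus DMSO.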

[5] = CCTE_Shafer_MEA_dev_spike_duration_mean: CCTE's Neural Network Formation Assay for Mean Spike Duration, Shafer Lab (AID 2284051);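 also: mean network spike duration pooled as area under curve over DIV 5 to 12 recordings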;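 as to AC50: potency for a decrease in mean network spike duration versus DMSO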
Method in brief: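 Readout is the average length of network spikes, clustered firing across electrodes, summed over DIV 5, 7, 9 and 12 as area under the curve. Neurons from rat cortex developed networks on MEA plates under continuous 12-day exposure.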

[6] = CCTE_Shafer_MEA_dev_per_network_spike_spike_number_mean: CCTE's Neural Network Formation Assay for Mean Number of Spikes in a Network Spike, Shafer Lab (AID 2284053);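 as to AC50: fitted as decrease in spikes per network spike relative to DMSO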
Method in brief: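 Continuous twelve-day exposure of developing rat cortical networks grown over 16 microelectrodes per well; spontaneous firing is captured at four time points, and the per-network-spike spike number is integrated over development by trapezoidal AUC.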

[7] = CCTE_Shafer_MEA_dev_per_network_spike_spike_percent: CCTE's Neural Network Formation Assay for Percent of Spikes in a Network Spike, Shafer Lab (AID 2284054)
Method in brief: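 Read-out: percent of spikes falling in a 0.05 s window at network-spike peak, from spontaneous MEA recordings on days 5, 7, 9 and 12; trapezoidal AUC; loss of signal versus DMSO. Rat cortical cultures, compound present throughout.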

DIO2 (gene 1734) = assay: CCTE_GLTED_hDIO2: CCTE's human Deiodinase 2 (DIO2) Inhibition Assay, Great Lakes Toxicology and Ecology Division (GLTED) Lab (AID 2284050; active = hit-call score of the fitted dose curve at least 0.9, where 1 is the maximum)
Method in brief: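 Inhibition is judged by reduced iodide release: uninhibited human DIO2 frees iodide from substrate over 3 h, measured afterward by Sandell-Kolthoff colorimetry. Iodinated chemicals or nitrite, iron and thiocyanate may interfere.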

DIO3 (gene 1735) = assay: CCTE_GLTED_hDIO3: CCTE's human Deiodinase 3 (DIO3) Inhibition Assay, Great Lakes Toxicology and Ecology Division (GLTED) Lab (AID 2284055; active = hit-call score of the fitted dose curve at least 0.9, where 1 is the maximum;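 also: potency is for inhibition seen as loss of released iodide signal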)
Method in brief: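 Human type 3 deiodinase, expressed via adenovirus system, was exposed to test chemicals for 3 hours in a cell-free format. Released iodide was then determined spectrophotometrically by Sandell-Kolthoff; plates ran in triplicate.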

[8] = UKN5_HCS_SBAD2_cell_viability: Viability Assessment in the University of Konstanz (UKN) Leist Lab Neurite Outgrowth Assay in human iPSC-derived immature Dorsal Root Ganglia Neurons (UKN5) (AID 2284056)
Method in brief: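 iPSC-derived immature peripheral neurons (SBAD2) seeded on Matrigel with CHIR99021, SU5402 and DAPT, dosed 1 h later for 24 h. Viability from Hoechst H-33342 and calcein-AM live staining, high-content imaging; bidirectional fit versus DMSO.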

Measured: AC50

CCOCn1c(-c2ccc(Cl)cc2)c(C#N)c(Br)c1C(F)(F)F
inactive: [2]
active: [1] 6.29 µM | [3] 7.36 µM | [4] 8.42 µM | [5] 6.23 µM | [6] 6.48 µM | [7] 10.8 µM

CC(=Cc1ccccc1)[N+](=O)[O-]
active: DIO2 (gene 1734) 41.8 µM | DIO3 (gene 1735) 64.6 µM

CC1(C)[C@H](C(=O)O[C@H](C#N)c2cccc(Oc3ccccc3)c2)[C@@H]1/C=C(\Cl)C(F)(F)F
inactive: [1] | [2]
active: [3] 1.35 µM | [4] 8.95 µM | [5] 12.9 µM | [6] 12.9 µM | [7] 3.67 µM

CNC(=O)CSP(=O)(OC)OC
inactive: [1] | [2] | [3] | [4] | [5] | [6] | [7]
active: [8] 20.9 µM

FC(F)OCC(F)(F)C(F)(F)F
inactive: [1] | [2] | [3] | [4] | [5] | [6] | [7]

C=CC(F)(C(F)(F)F)C(F)(F)C(F)(F)F (centres undefined)
inactive: [1] | [2] | [3] | [4] | [5] | [6] | [7]

Cc1cc(C(F)(C(F)(F)F)C(F)(F)F)ccc1NC(=O)c1cccc(I)c1C(=O)NC(C)(C)CS(C)(=O)=O
inactive: [2] | [3]
active: [1] 6.7 µM | [4] 18 µM | [5] 11.3 µM | [6] 17.4 µM | [7] 20.9 µM

CC(=O)C(F)(F)C(F)(F)F
inactive: [1] | [2] | [3] | [4] | [5] | [6] | [7]

CCCCCCCCCCCCc1cccc(S(=O)(=O)O)c1
active: DIO2 (gene 1734) 90.4 µM | DIO3 (gene 1735) 38.1 µM

CC(F)(F)CC(F)(F)F
inactive: [1] | [2] | [3] | [4] | [5] | [6] | [7]

OC(Cc1ccccc1Cl)(Cn1[nH]cnc1=S)C1(Cl)CC1 (centres undefined)
inactive: [2]
active: [1] 82.5 µM | [3] 24.4 µM | [4] 50 µM | [5] 33.6 µM | [6] 23.6 µM | [7] 82.3 µM

O=S1(=O)OC(c2cc(Br)c(O)c(Br)c2)(c2cc(Br)c(O)c(Br)c2)c2ccccc21
active: DIO2 (gene 1734) 36.4 µM | DIO3 (gene 1735) 13 µM

Cc1ccccc1OP(=O)(Oc1ccccc1C)Oc1ccccc1C
inactive: [2] | [3]
active: [1] 15 µM | [4] 18.7 µM | [5] 21.4 µM | [6] 20.3 µM | [7] 19.4 µM

O=C1c2ccccc2C(=O)C1C(=O)C(c1ccccc1)c1ccc(Cl)cc1 (centres undefined)
active: DIO2 (gene 1734) 91.9 µM | DIO3 (gene 1735) 68.5 µM

O=[N+]([O-])c1ccc(Cl)c([N+](=O)[O-])c1
active: DIO2 (gene 1734) 30.3 µM | DIO3 (gene 1735) 7.41 µM

O=S(=O)(F)C(F)(F)C(F)(F)C(F)(F)C(F)(F)F
inactive: [1] | [2] | [3] | [4] | [5] | [6] | [7]

C=CCOC(F)(C(F)(F)F)C(F)(F)F
inactive: [1] | [2] | [3] | [5] | [6] | [7]
active: [4] 0.0255 µM

CC(C)[C@@H](Nc1ccc(C(F)(F)F)cc1Cl)C(=O)OC(C#N)c1cccc(Oc2ccccc2)c1 (some centres undefined)
inactive: [1] | [2] | [3] | [6]
active: [4] 20.9 µM | [5] 25.8 µM | [7] 14.5 µM

NC(=O)c1ccc(N)nc1
active: [1] 3.16 µM | [3] 7.35 µM | [4] 4.53 µM | [5] 7.59 µM | [6] 4.19 µM | [7] 6.23 µM
inactive: [2]

N#CCC#N
active: DIO2 (gene 1734) 48.8 µM | DIO3 (gene 1735) 58 µM

O=S1OC[C@@H]2[C@H](CO1)[C@]1(Cl)C(Cl)=C(Cl)[C@@]2(Cl)C1(Cl)Cl (some centres undefined)
inactive: [8]

CS(=O)(=O)c1ccc(C(=O)C2C(=O)CCCC2=O)c(Cl)c1COCC(F)(F)F
inactive: [1] | [2] | [3] | [4] | [5] | [6] | [7]
